Screening results from PubChem BioAssay.
An excerpt weighted towards active compounds, which were near 3.5% of everything screened.
FBW7 act = human FBW7 E3 ligase activation, primary screen | AlphaScreen FBW7–phospho-cyclin E peptide binding, activator screen | AID 1259310 | normalized activity (activation), % at 26.1 µM | actives 0.13% (n = 650,000); in the data active = normalized activity above about 1.9%;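 also: purified mutant Fbw7 with reduced substrate affinity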
GPR151 activ = activates the human receptor GPR151. PathHunter beta-arrestin GPR151 cells, luminescence. activation, % at 11.2 µM. actives 1% (n = 650,000). AID 1508602; in the data active = activation above about 4.9%
MITF primary = blocks human microphthalmia-associated transcription factor; AlphaScreen MITF homodimerization, bead proximity signal; inhibition, % at 2.6 µM; actives 0.91% (n = 650,000); O75030; AID 1259374; in the data active = inhibition above about 50%
TEAD-YAP block = TEAD-YAP interaction inhibition. actives 1.4% (n = 640,000). AID 1259422. HEK-TIYL cells, TEAD-Gal4/YAP UAS-luciferase luminescence. inhibition, % at 9.12 µM; in the data active = inhibition above about 32%
GPR151 confirm = human GPR151 activation, confirmation screen; shares compounds with GPR151 activ; GPR151 PathHunter beta-arrestin cells, luminescence, 90 min; % of EA-reagent control over plate median; activation, % at 11.2 µM; 6,700 tested, under 10 active;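 active = mean percent activation across replicates above the confirmation screen cutoff of 4.91%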
GPR119 counter = GPR119 activation, counter-screen for GPR151 activators; AID 1508611; activation, % at 11.2 µM; GPR119 PathHunter beta-arrestin cells, luminescence, 90 min; 0 = compound-well median, 100 = enzyme-acceptor control; actives 0.3% (n = 6,700); shares compounds with GPR151 activ;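 active = mean percent activation in the counterscreen above 29.09%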;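 also: counterscreen on off-target GPR119 to flag nonselective hits from the GPR151 activator screen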
A number is an active result; i = inactive; nt = no result given; ! = repeats disagree.

SMILES	FBW7 act	GPR151 activ	MITF primary	TEAD-YAP block	GPR151 confirm	GPR119 counter
CCCCn1c(=O)[nH]c(=O)c2c(C(C)C)c(C#N)c(N)nc21	i	i	i	i	nt	nt
CCOc1ccc(-c2cccc(NC(=O)COc3ccc(C(=O)c4ccccc4)cc3)c2)nn1	i	7.3	i	i	i	i
Cc1nnc(C2CCCN(C(=O)NC(C)(C)C)C2)s1 (stereo not given)	i	i	i	i	nt	nt
COc1ccc(-c2cnnc(N/N=C/C=C/c3ccccc3)n2)cc1	i	i	i	i	nt	nt
Cc1ccc(NC(=O)C(Sc2ccccc2)c2ccccc2)cc1[N+](=O)[O-] (stereo not given)	i	8.4	i	i	i	i
COc1cccc(CNC(=O)c2cnn3c(C)c(Cc4ccccc4Br)c(C)nc23)c1	i	i	i	i	nt	nt
CC(=O)NC(Nc1nnc(-c2ccccc2)s1)C(Cl)(Cl)Cl (stereo not given)	i	i	i	i	nt	nt
COC(=O)Cc1c(C)c2ccc(OC(=O)c3ccco3)cc2oc1=O	i	9.0	i	i	i	i
CCc1ccc(NC(=O)CSc2nnc(-c3ccc(N)cc3)n2C)cc1	i	i	i	i	nt	nt
c1ccc(-c2cc(N3CCCCC3)nc(-c3cccnc3)n2)nc1	i	i	i	i	nt	nt
O=c1c2ccccc2cnn1CCOc1ccc(Cl)cc1	i	4.9	i	i	i	i
CC(=O)c1c(C)[nH]c(C(=O)OCC(=O)Nc2ccc(C)c(Cl)c2)c1C	i	i	i	i	nt	nt
COC(=O)C1=CN(Cc2ccc(F)cc2)C=C(C(=O)OC)C1c1cccc(O)c1	i	5.2	i	i	i	i
N#Cc1cc(C(=O)c2cc(F)ccc2O)cn(C2CC2)c1=O	i	5.9	i	i	i	i
CCCN1C(=O)/C(=C/c2ccc(C)o2)SC1=S	i	i	i	i	nt	nt
CCN(CC)C(=O)NCc1noc2ccccc12	i	5.3	i	i	i	i
CCC(C)n1c(SCc2c(F)cccc2Cl)nc2ccsc2c1=O (stereo not given)	i	i	i	i	nt	nt
CCn1c2c(c(=O)[nH]c1=O)C(c1ccccc1OC)C1=C(COC1=O)N2 (stereo not given)	i	i	i	i	nt	nt
Oc1cccc(C=Nc2ccc(Br)cc2)c1O	i	i	i	i	nt	nt
CCOc1ccc(C(=S)N2CCCCC2)cc1	i	6.2	i	i	i	i
CCCCCc1nnc(NC(=O)C2CCCO2)s1 (stereo not given)	i	i	i	i	nt	nt
O=C(O)[C@H]1/C(=C/CO)O[C@@H]2CC(=O)N21	i	4.9!	i	i	i	i
c1ccc(CNc2nc(-c3csc4ccccc34)nc3nc[nH]c23)cc1	i	i	i	i	nt	nt
CC(=O)c1ccc(N2CCN(c3ncnc4c3cnn4-c3cccc(C)c3)CC2)cc1	i	i	i	i	nt	nt
CCc1ccc(N2C(=O)C(Cl)=C(Nc3ccc(C(=O)N4CCCC4)cc3)C2=O)cc1	i	5.2	i	i	i	i
SMILES	FBW7 act	GPR151 activ	MITF primary	TEAD-YAP block	GPR151 confirm	GPR119 counter
CSc1ncccc1C(=O)NCCn1nc(C)cc1C	i	i	i	i	nt	nt
CC(=O)N1CN(Cc2ccccc2)Cc2c1sc1c2CCCC1	i	5.5	i	i	i	i
Cn1c(NC(=O)c2ccco2)c(-c2cccs2)c(=O)c2ccccc21	i	6.6	i	i	i	i
CCOC(=O)c1cnn(-c2ccc(Cl)nn2)c1/N=C/N(C)C	i	i	i	i	nt	nt
O=C(C[n+]1cccc2ccccc21)c1ccc(Br)cc1	i	15	i	i	i	i
C[C@H]1CC[C@@]2(OC1)O[C@H]1C[C@H]3[C@@H]4CC[C@@H]5C[C@@H](O)CC[C@]5(C)[C@H]4CC[C@]3(C)[C@H]1[C@@H]2C	i	5.6!	i	i	i	i
CCOC(=O)C1(Cc2ccccc2Cl)CCN(Cc2ccncc2)CC1	i	i	i	i	nt	nt
COc1ccc(CCNc2ccnc(Nc3ccc4ncccc4c3)n2)cc1	i	5.9	63.0	51.5	i	i
CCOC(=O)c1cccc(NC(=O)c2ccccn2)c1	i	i	i	i	nt	nt
COc1ccc(S(=O)(=O)NC(CCSC)C(=O)N2CCC(=O)CC2)cc1 (stereo not given)	i	i	i	i	nt	nt
CCOC(=O)CNC(=O)c1ccc(OC)c(Br)c1	i	5.6	i	i	i	i
